Among all 5,500 compounds or so, about 2,000 (36%) were called active. Another 18% or so got no clear call; they are omitted. Rule as the data show it: active = normalized growth mostly below about 0.91 (no sharp cut-off); inconclusive = no clear call, values can overlap the other calls; inactive = mostly above about 0.92. The list shows a part of the results.
Experiment: chemical genetic growth profiling, strain panel (AID 1159580);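 also: tested at 20 µM; growth read once vehicle control cultures reached saturation at 30 °C; 1 = growth at the plate median or of vehicle wells; lower values mean less growth of the strain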
Settings: S. cerevisiae deletion strains, growth OD
[1] = locus YAL040C, strain CLN3, hits give low values
[2] = locus YCL061C, strain MRC1 (second series), hits give low values
[3] = locus YDR363W, strain ESC2, hits give low values
[4] = locus YER002W, strain NOP16, hits give low values
[5] = locus YMR307W, strain GAS1, hits give low values
[6] = locus YNL153C, strain GIM3, hits give low values
[7] = locus YNL175C, strain NOP13, hits give low values
[8] = locus YNL197C, strain WHI3, hits give low values
[9] = locus YNL224C, strain SQS1, hits give low values
[10] = locus YOR083W, strain WHI5 (second series), hits give low values
[11] = locus YPL055C, strain LGE1, hits give low values
[12] = locus YHR030C, strain SLT2, hits give low values
[13] = locus YHR079C, strain IRE1, hits give low values
[14] = locus YJL095W, strain BCK1, hits give low values
[15] = locus YJR066W, strain TOR1, hits give low values
[16] = locus YLR113W, strain HOG1, hits give low values
[17] = locus YNL183C, strain NPR1, hits give low values
[18] = locus YOR231W, strain MKK1, hits give low values
[19] = locus YPL256C, strain CLN2, hits give low values

Measured: normalized growth

Nc1ncnc2c1ncn2C1CCCO1 (centres undefined)
inactive: locus YAL013W, strain DEP1, hits give low values 1.03 | [1] 1.03 | [2] 0.997 | [3] 1.02 | [4] 0.967 | locus YJR075W, strain HOC1, hits give low values 1.02 | [5] 1 | [6] 0.989 | [7] 0.986 | [8] 0.967 | [9] 1 | [10] 0.977 | [11] 1.02

O=C1c2cccc3c(Sc4ccccc4)ccc(c23)C(=O)N1NCCO
inactive: locus YAR019C, strain CDC15, hits give low values 0.921 | locus YBL105C, strain PKC1, hits give low values 0.926 | locus YBR135W, strain CKS1, hits give low values 0.92 | locus YBR136W, strain MEC1, hits give low values 0.929 | locus YBR160W, strain CDC28, hits give low values 0.922 | locus YDL017W, strain CDC7, hits give low values 0.929 | locus YDL028C, strain MPS1, hits give low values 0.924 | locus YDL101C, strain DUN1, hits give low values 0.916 | locus YDL108W, strain KIN28, hits give low values 0.929 | locus YDL132W, strain cdc53, hits give low values 0.941 | locus YDL214C, strain PRR2, hits give low values 0.861 | locus YDR052C, strain DBF4, hits give low values 0.941 | locus YDR054C, strain cdc34, hits give low values 0.936 | locus YDR226W, strain ADK1, hits give low values 0.952 | locus YDR477W, strain SNF1, hits give low values 0.853 | locus YER123W, strain YCK3, hits give low values 0.855 | locus YER133W, strain GLC7, hits give low values 0.908 | locus YFL009W, strain cdc4, hits give low values 0.912 | locus YFL029C, strain CAK1, hits give low values 0.911 | locus YFR003C, strain YPI1, hits give low values 0.923 | locus YFR019W, strain FAB1, hits give low values 0.897 | locus YFR028C, strain CDC14, hits give low values 0.938 | locus YGR040W, strain KSS1, hits give low values 0.859 | locus YGR052W, strain FMP48, hits give low values 0.83 | locus YGR092W, strain DBF2, hits give low values 0.734 | [13] 0.84 | locus YHR082C, strain KSP1, hits give low values 0.8 | locus YHR205W, strain SCH9, hits give low values 0.857 | locus YIL147C, strain SLN1, hits give low values 0.921 | [14] 0.771 | locus YJL128C, strain PBS2, hits give low values 0.816 | locus YJL157C, strain FAR1, hits give low values 0.896 | locus YJR016C, strain ILV3, hits give low values 0.921 | locus YJR066W, strain TOR1 (second series), hits give low values 0.93 | [15] 0.805 | locus YKL048C, strain ELM1, hits give low values 0.831 | locus YKL067W, strain YNK1, hits give low values 0.861 | locus YKL101W, strain HSL1, hits give low values 0.804 | locus YKL193C, strain SDS22, hits give low values 0.912 | locus YKL203C, strain TOR2, hits give low values 0.887 | locus YLR133W, strain CKI1, hits give low values 0.844 | locus YLR403W, strain SFP1, hits give low values 0.863 | locus YML070W, strain DAK1, hits give low values 0.857 | locus YMR001C, strain CDC5, hits give low values 0.914 | locus YMR205C, strain PFK2 (second series), hits give low values 0.854 | locus YMR277W, strain FCP1, hits give low values 0.904 | locus YNL006W, strain LST8, hits give low values 0.931 | locus YNL020C, strain ARK1, hits give low values 0.814 | locus YNL161W, strain CBK1, hits give low values 0.927 | [17] 0.784 | locus YNL207W, strain RIO2, hits give low values 0.922 | locus YNL222W, strain SSU72, hits give low values 0.921 | locus YNL307C, strain MCK1 (second series), hits give low values 0.834 | locus YOL078W, strain AVO1, hits give low values 0.911 | locus YOL136C, strain PFK27, hits give low values 0.853 | locus YOR061W, strain CKA2, hits give low values 0.877 | locus YOR119C, strain RIO1, hits give low values 0.936 | [18] 0.845 | locus YOR329C, strain SCD5, hits give low values 0.93 | locus YPL031C, strain PHO85, hits give low values 0.837 | locus YPL153C, strain RAD53, hits give low values 0.82 | locus YPL204W, strain HRR25, hits give low values 0.837 | locus YPL209C, strain IPL1, hits give low values 0.923 | locus YPR025C, strain CCL1, hits give low values 0.926 | locus YPR106W, strain ISR1, hits give low values 0.915 | locus YPR111W, strain DBF20, hits give low values 0.957 | strain NNK1, hits give low values 0.897 | strain TSCII, hits give low values 0.917
active: [12] 0.577 | [16] 0.771 | [19] 0.757

C[N+]1(C)CCOC(O)(c2ccc(-c3ccc(C4(O)C[N+](C)(C)CCO4)cc3)cc2)C1 (centres undefined)
inactive: [1] 1.09 | [2] 0.993 | locus YDR150W, strain NUM1, hits give low values 0.99 | [3] 1.02 | [4] 1 | locus YGR078C, strain PAC10, hits give low values 1.01 | locus YMR263W, strain SAP30, hits give low values 1 | [5] 0.993 | [6] 1.05 | [7] 1 | [8] 1.01 | [9] 1 | [10] 1.02 | [11] 0.971 | locus YPL241C, strain CIN2, hits give low values 1

CC(C)NCC(O)COc1ccc(COCCOC(C)C)cc1 (centres undefined)
inactive: locus YAL021C, strain ccr4, hits give low values 1 | locus YAL026C, strain drs2, hits give low values 1.01 | locus YAL030W, strain snc1, hits give low values 0.998 | locus YBL061C, strain skt5, hits give low values 0.997 | locus YBR009C, strain hhf1, hits give low values 0.998 | locus YBR023C, strain chs3, hits give low values 0.998 | locus YBR171W, strain sec66, hits give low values 1 | locus YBR231C, strain swc5, hits give low values 1 | locus YBR279W, strain paf1, hits give low values 1 | locus YCL011C, strain gbp2, hits give low values 1.01 | locus YCL016C, strain dcc1, hits give low values 0.999 | locus YCL061C, strain MRC1, hits give low values 1 | locus YCL069W, strain vba3, hits give low values 1 | locus YCR088W, strain abp1, hits give low values 0.997 | locus YDL005C, strain med2, hits give low values 1 | locus YDL040C, strain nat1, hits give low values 1 | locus YDR001C, strain nth1, hits give low values 1.01 | locus YDR069C, strain doa4, hits give low values 1.02 | locus YDR137W, strain rgp1, hits give low values 1.02 | locus YDR159W, strain sac3, hits give low values 0.979 | locus YDR195W, strain ref2 0.97 | locus YDR297W, strain sur2, hits give low values 1.01 | locus YDR334W, strain swr1, hits give low values 1 | locus YDR335W, strain msn5, hits give low values 1 | locus YDR392W, strain spt3, hits give low values 0.947 | locus YEL003W, strain gim4, hits give low values 1 | locus YEL037C, strain rad23, hits give low values 1.02 | locus YEL061C, strain CIN8 (second series), hits give low values 1 | locus YER015W, strain faa2, hits give low values 0.995 | locus YER016W, strain bim1, hits give low values 0.988 | locus YER111C, strain swi4, hits give low values 1 | locus YER155C, strain BEM2 (second series), hits give low values 1 | locus YFR010W, strain ubp6, hits give low values 1.03 | locus YGL167C, strain pmr1, hits give low values 1.01 | locus YGL173C, strain kem1, hits give low values 1 | locus YGL227W, strain vid30, hits give low values 1 | locus YGL240W, strain doc1, hits give low values 1 | locus YGL253W, strain hxk2, hits give low values 0.999 | locus YHR013C, strain ard1, hits give low values 0.995 | locus YHR027C, strain rpn1, hits give low values 0.999 | [12] 1.04 | [13] 1.05 | locus YHR142W, strain chs7, hits give low values 1.01 | locus YJL092W, strain hpr5, hits give low values 0.994 | locus YJL095W, strain BCK1 (second series), hits give low values 1 | [14] 0.976 | locus YJL115W, strain asf1, hits give low values 0.999 | locus YJL129C, strain trk1, hits give low values 1 | locus YJL154C, strain vps35, hits give low values 1.01 | locus YJL164C, strain tpk1, hits give low values 1.01 | locus YJL166W, strain qcr8, hits give low values 1.01 | locus YJL187C, strain SWE1, hits give low values 1.01 | [15] 0.987 | locus YKL160W, strain elf1, hits give low values 1 | locus YKR026C, strain gcn3, hits give low values 0.986 | locus YKR091W, strain srl3, hits give low values 1 | locus YLL001W, strain dnm1, hits give low values 0.983 | locus YLL026W, hits give low values 0.998 | locus YLL041C, strain sdh2, hits give low values 1 | locus YLR027C, strain aat2, hits give low values 0.998 | [16] 0.984 | locus YLR221C, strain rsa3, hits give low values 1.01 | locus YLR258W, strain gsy2, hits give low values 0.999 | locus YLR262C, strain YPT6 (second series), hits give low values 1.01 | locus YLR320W, strain mms22, hits give low values 0.999 | locus YLR342W, strain FKS1, hits give low values 1 | locus YLR357W, strain rsc2, hits give low values 0.982 | locus YLR370C, strain arc18, hits give low values 1 | locus YLR384C, strain iki3, hits give low values 0.999 | locus YML120C, strain ndi1, hits give low values 0.984 | locus YMR058W, strain fet3, hits give low values 1.01 | locus YMR125W, strain sto1, hits give low values 0.994 | locus YMR129W, hits give low values 1 | locus YMR205C, strain PFK2, hits give low values 0.981 | locus YMR231W, strain pep5, hits give low values 0.998 | locus YNL071W, strain lat1, hits give low values 1.01 | [17] 0.996 | locus YNL209W, strain ssb2, hits give low values 1 | locus YNL248C, strain rpa49, hits give low values 0.999 | locus YNL322C, strain KRE1 (second series), hits give low values 0.987 | locus YNR049C, strain mso1, hits give low values 1 | locus YOR001W, strain rrp6, hits give low values 1 | locus YOR070C, strain gyp1, hits give low values 1.01 | locus YOR080W, strain dia2, hits give low values 0.997 | locus YOR083W, strain WHI5, hits give low values 1 | locus YOR106W, strain vam3, hits give low values 1.01 | [18] 1.03 | locus YOR265W, strain rbl2, hits give low values 1.03 | locus YOR270C, strain vph1, hits give low values 1.01 | locus YOR290C, strain snf2, hits give low values 1 | locus YPL051W, strain arl3, hits give low values 1 | locus YPL078C, strain atp4, hits give low values 1.01 | locus YPL106C, strain sse1, hits give low values 1 | locus YPL240C, strain hsp82, hits give low values 1.01 | [19] 1.03
